# Measured values published in ChEMBL document CHEMBL4513216, “Probing the Open Global Health Chemical Diversity Library for Multistage-Active Starting Points for Next-Generation Antimalarials” (ACS Infect Dis, 2020).
# Hit rate of the full screen: of about 68,000 compounds, about 2,700 (4%) showed an effect of 50% or more. What follows is part of a selection rich in strong results, with near analogues and random picks from the rest.
# Tested on: Plasmodium berghei
# Assay: Screen against P. berghei liver stage (PbLuc), transformed with Luciferase, at 2uM
# Assay type: functional, HepG2
# Conditions: tested at 2 uM
row,SMILES,INHIBITION [%]
1,CC(CO)Nc1ccc(-c2nc(Cc3ccc(F)cc3)no2)cn1 (stereo not given),57.75
2,COCCNC(=O)NC1(c2ccccc2F)CC1,54.49
3,CCC[C@@H]1CN(Cc2c[nH]c(CC3CCCC3)n2)C[C@H]1C(=O)O,5.93
4,CN1CCN(CC2CC2)C(=O)c2cnc(N3CCC(CO)CC3)nc21,-13.87
5,COC(=O)CCC(=O)NC1CCCc2cc(OC(F)F)ccc21 (stereo not given),-41.81
6,CCc1ccc(NC(=O)N2C[C@H]3CC[C@@]4(N=C(C)N(C)C4=O)[C@H]3C2)cc1,17.4
7,Cc1nc(-c2ccccc2C(=O)O)cc(C2CCN(C(C)C)C2)n1 (stereo not given),17.01
8,Cc1nc(C)n(CC2CN(Cc3cccc4ccccc34)CCO2)n1 (stereo not given),-53.98
9,NC(=O)c1ccc2c(c1)nc1n2CCN(Cc2cccnc2)C1,8.41
10,Cn1ccnc1CN1CCC2(CC1)CC(N1CCCC1)c1ccccc12 (stereo not given),-11.26
11,CCCOC1CCCN(C(=O)c2cnc(-c3csc(C)n3)nc2O)C1 (stereo not given),-20.84
12,CCOCCCNC(=O)c1nc2c(s1)CCCN2c1ccc(C)nn1,-14.63
13,Cc1ccc(NC(=O)[C@H]2C[C@H](C(=O)O)CN(CC3CC3)C2)cn1,38.15
14,CCCc1cnc(C)nc1N1CCC(Cc2cccc(C(N)=O)c2)C1 (stereo not given),-9.75
15,Cc1noc(CNc2ccc(C(=O)N3CCCC(C)C3)cc2C)n1 (stereo not given),31.57
16,Cc1ccc2nc(C3CCCN3Cc3nnc(C)s3)[nH]c2c1 (stereo not given),78.16
17,CCN(Cc1cnn(C)c1)C[C@H]1CC[C@@H](Cc2ccc(CO)cc2)O1,36.78
18,COc1ccccc1C1(CNC(=O)NCc2noc(C)n2)CC1,15.28
19,Cc1ccc2c(n1)N(C)CCN(Cc1ccco1)C2,29.89
20,CC1CCCCN1C(=O)COc1nc(C(C)(C)C)no1 (stereo not given),47.04
21,O=C(O)c1c(-c2cncnc2)ncc2c1CCN(Cc1cccnc1)C2,11.98
22,CC(C)Nc1nnc(SCc2nnc(C(C)(C)C)o2)s1,13.91

row,SMILES,INHIBITION [%]
1,Cc1nn(-c2ccccc2)cc1C(=O)N1CCCC(n2cccn2)C1 (stereo not given),11.1
2,CN1CCN(Cc2nnc(C3CCN(C(CO)CO)CC3)n2C)CC1,59.68
3,CCc1nsc(N2CCCN(C(=O)COc3ccccc3)CC2)n1,-26.86
4,CCN(Cc1noc(C2CCC2)n1)C(=O)c1cnc2ccccc2c1,19.53
5,OCC(CO)Nc1nc(C(F)F)nc2ccccc12,-11.32
6,CCn1ccnc1C1CCCN(C(=O)c2sc(C)nc2C)C1 (stereo not given),58.56
7,CCn1nc(C)cc1S(=O)(=O)N1CCC2(CC(=O)NC2=O)C1 (stereo not given),5.28
8,Cc1cc(C)n(C2CN(CC(O)c3ccc(S(C)(=O)=O)cc3)C2)n1 (stereo not given),-3.06
9,Cc1c(O)cccc1C(=O)N1CCCC2(C1)C(=O)N(C)c1ccccc12 (stereo not given),-91.67
10,O=C(CCN1CCCCO1)NCc1cn2c(n1)SCC2,21.36
11,C=C(C)COc1cccc(CN(C)C(C)c2ccncn2)c1 (stereo not given),53.17
12,COc1ccc(CN(C)C(=O)CN2CC(n3cc(C)cn3)C2)cc1F,-6.33
13,Cc1nc2n(n1)CC(NCc1cc(Cl)c3c(c1)OCCCO3)CC2 (stereo not given),3.86
14,CS(=O)(=O)c1ccccc1NCc1ccc(Cn2ccnc2)cc1,6.78
15,Cc1ccc(NCc2ncc(C(C)(C)C)o2)c(Cl)c1,-32.82
16,O=C(c1cc(F)cc(F)c1)N1C[C@H]2CNC[C@H]2C1,51.81
17,COc1ccccc1C(C)CC(=O)N1CCCS1(=O)=O (stereo not given),-29.82
18,Cc1ccc(N2CCC(C(=O)O)(n3ccc(C(C)C)n3)CC2)nn1,-12.36
19,COc1ccc(Cl)cc1CS(=O)(=O)CC(=O)N(C)Cc1ccccc1F,51.94
20,CCc1nc(CN(C(C)=O)C2CCN(CCc3ccncc3)C2)no1 (stereo not given),-21.22
21,CC(C)NC(=O)CNC(C)c1c(F)cccc1Cl (stereo not given),5.34
22,CNc1ccc(Cl)cc1C(=O)N1CCC(Cn2cc(CN)nn2)CC1,3.72

row,SMILES,INHIBITION [%]
1,CN(Cc1n[nH]c2c1CCCC2)c1cc(N2CCOCC2)nc(N)n1,-32.88
2,O=C(CC1CCN(c2cccnn2)CC1)Nc1nncs1,-24.13
3,Cc1c(C(=O)N2CC(O)C2)nnn1-c1cccc2cnccc12,50.31
4,Cc1ccc(CN2CCNC(C(=O)NC3CC3)C2)cc1C (stereo not given),2.6
5,Cc1noc(OCC(=O)N2CCCCC2C)n1 (stereo not given),50.32
6,CNC(=O)CS(=O)(=O)C1CCN(S(=O)(=O)c2ccccc2Cl)CC1,68.69
7,CCn1ccnc1CNCC(c1ccc(C)s1)N1CCOCC1 (stereo not given),76.65
8,O=C1COC2(CCN(CC3CC3)CC2)CN1c1cncnc1,-59.44
9,Cc1ccc(Nc2nccc(C3CN(CC(N)=O)C3)n2)nc1,9.79
10,COC(=O)N1CCCC(C(=O)NCc2cc3cccc(OC)c3o2)C1 (stereo not given),33.01
11,O=C(C1CCCCN1Cc1nc(-c2ccco2)no1)N1CCCC1 (stereo not given),-113.33
12,COc1cc(CCC(=O)N2CCC(c3cnccn3)CC2)on1,-56.97
13,CCCC(=O)Nc1ccc(CC(=O)N(CC)CC2CCCCO2)cc1 (stereo not given),-5.44
14,CN1CCC(c2cccc(CCC(=O)NCC(N)=O)n2)CC1,7.64
15,COc1ccc(C(C(=O)O)N2CCC(Cn3cccn3)CC2)cc1F (stereo not given),15.46
16,CC(C)NC(=O)O[C@H]1COCCN(c2nc3ccccc3s2)C1,41.93
17,COc1cc(C)c(CN2CCC3(CC2)[C@H](O)C[C@@H]3OCCN)cc1C,72.05
18,CCSCc1cccc(NC(=O)N(C)Cc2ncnn2C)c1,72.05
19,O=C(NC1CCc2[nH]c(=O)ccc2C1)C1CCOCC1 (stereo not given),0.79
20,CC(=O)c1cccc(NC(=O)Cn2cnc(-c3ccccc3)cc2=O)c1,3.11
21,Cc1nc(CN(C)C)cc(N2CCCC(COc3ccc(F)cc3)C2)n1 (stereo not given),40.47
